In paper PMC3218832:

Tests used:
Test in all cases: protein binding microarray; high values mean tight binding
Details in all cases: dsDNA, one strand shown
[1] = biological target: RELARELA (p65 homodimer) (Homo sapiens, UniProt Q04206 1-307)
[2] = biological target: p50p50 homodimer (Homo sapiens, UniProt P19838 7-356)
[3] = biological target: T1, p52p52 homodimer (Homo sapiens, UniProt Q00653 4-332)
T1 sequence: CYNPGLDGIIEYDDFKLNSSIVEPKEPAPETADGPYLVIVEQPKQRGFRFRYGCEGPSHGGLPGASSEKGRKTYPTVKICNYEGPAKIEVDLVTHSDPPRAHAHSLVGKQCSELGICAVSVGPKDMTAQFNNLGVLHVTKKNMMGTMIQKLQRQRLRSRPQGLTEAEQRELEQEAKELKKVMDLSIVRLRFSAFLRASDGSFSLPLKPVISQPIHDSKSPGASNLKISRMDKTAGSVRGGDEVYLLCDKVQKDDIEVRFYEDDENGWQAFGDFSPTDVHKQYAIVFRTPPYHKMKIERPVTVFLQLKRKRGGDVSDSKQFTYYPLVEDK

[4] = biological target: RELA (p65) subunit of heterodimer;p50 subunit (Homo sapiens;Homo sapiens, UniProt Q04206;P19838 1-307;7-356)
[5] = biological target: RELA (p65) subunit of heterodimer;p52 subunit (Homo sapiens;Homo sapiens, UniProt Q04206;Q00653 1-307;4-332)
[6] = biological target: RELB subunit;p50 subunit (Homo sapiens;Homo sapiens, UniProt Q01201;P19838 120-401;7-356)
[7] = biological target: T2, RELB subunit;p52 subunit (Homo sapiens;Homo sapiens, UniProt Q01201;Q00653 120-401;4-332)
T2 sequence 1: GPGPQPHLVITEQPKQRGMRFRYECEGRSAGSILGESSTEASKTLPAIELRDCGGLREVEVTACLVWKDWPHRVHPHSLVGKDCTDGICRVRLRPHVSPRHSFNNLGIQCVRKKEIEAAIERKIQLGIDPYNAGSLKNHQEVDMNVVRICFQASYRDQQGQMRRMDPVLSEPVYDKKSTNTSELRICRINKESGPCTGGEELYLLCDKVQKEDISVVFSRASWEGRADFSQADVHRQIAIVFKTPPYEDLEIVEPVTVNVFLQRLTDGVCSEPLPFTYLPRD
T2 sequence 2: T1 sequence

[8] = biological target: C-Rel subunit;p50 subunit (Homo sapiens;Homo sapiens, UniProt Q04864;P19838 1-285;7-356)
[9] = biological target: T3, C-Rel subunit;p52 subunit (Homo sapiens;Homo sapiens, UniProt Q04864;Q00653 1-285;4-332)
T3 sequence 1: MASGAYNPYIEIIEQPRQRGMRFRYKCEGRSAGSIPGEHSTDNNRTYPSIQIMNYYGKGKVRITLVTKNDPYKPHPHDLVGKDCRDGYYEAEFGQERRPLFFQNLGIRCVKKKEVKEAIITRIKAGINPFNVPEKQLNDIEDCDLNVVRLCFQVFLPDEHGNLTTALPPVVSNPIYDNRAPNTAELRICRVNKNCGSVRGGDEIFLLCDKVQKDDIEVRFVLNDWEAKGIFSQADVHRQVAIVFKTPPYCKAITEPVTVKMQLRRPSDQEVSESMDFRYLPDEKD
T3 sequence 2: T1 sequence

Sequence of RELARELA (p65 homodimer) (Q04206 1-307): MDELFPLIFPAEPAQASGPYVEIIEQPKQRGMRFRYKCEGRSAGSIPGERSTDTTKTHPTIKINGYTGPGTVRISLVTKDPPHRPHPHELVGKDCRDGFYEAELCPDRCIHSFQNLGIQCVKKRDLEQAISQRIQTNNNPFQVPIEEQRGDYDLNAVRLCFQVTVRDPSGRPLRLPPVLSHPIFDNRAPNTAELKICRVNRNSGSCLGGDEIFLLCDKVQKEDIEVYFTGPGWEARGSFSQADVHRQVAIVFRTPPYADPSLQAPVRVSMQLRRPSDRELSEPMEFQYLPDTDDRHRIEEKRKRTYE
Sequence of RELA (p65) subunit of heterodimer;p50 subunit (Q04206 1-307, chain 1 of 2): as the sequence (Q04206 1-307) above
Sequence of RELA (p65) subunit of heterodimer;p50 subunit (P19838 7-356, chain 2 of 2): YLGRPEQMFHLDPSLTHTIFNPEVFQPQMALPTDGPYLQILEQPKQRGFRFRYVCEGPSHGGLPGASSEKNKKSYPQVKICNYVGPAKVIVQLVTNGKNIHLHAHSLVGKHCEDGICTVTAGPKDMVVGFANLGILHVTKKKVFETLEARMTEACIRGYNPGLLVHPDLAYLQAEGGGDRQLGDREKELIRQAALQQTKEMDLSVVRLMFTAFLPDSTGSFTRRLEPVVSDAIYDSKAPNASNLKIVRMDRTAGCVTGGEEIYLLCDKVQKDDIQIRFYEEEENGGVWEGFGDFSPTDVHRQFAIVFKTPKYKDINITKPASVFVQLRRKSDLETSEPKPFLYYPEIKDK
Sequence of p50p50 homodimer (P19838 7-356): as the sequence (P19838 7-356, chain 2 of 2) above

Sequence | binding signal [1] | binding signal [2] | binding signal [3] | binding signal [4] | binding signal [5] | binding signal [6] | binding signal [7] | binding signal [8] | binding signal [9]
CAAGGGTCCCT | -0.447 z-score | 0.337 z-score | 0.26 z-score | -0.269 z-score | 0.0513 z-score | 0.363 z-score | 0.276 z-score | -0.315 z-score | -0.166 z-score
CGAATCATCCC | -0.386 z-score | -0.966 z-score | -0.352 z-score | -0.734 z-score | -0.619 z-score | -0.644 z-score | -0.752 z-score | -0.745 z-score | -0.523 z-score
GAAAACGTCCT | -0.176 z-score | -1.26 z-score | -0.536 z-score | -0.838 z-score | -0.654 z-score | -0.872 z-score | -0.687 z-score | -0.823 z-score | -0.648 z-score
CGGGGAATCCC | 3.57 z-score | 1.22 z-score | 3.13 z-score | 2.36 z-score | 2.81 z-score | 2.64 z-score | 2.75 z-score | 2.51 z-score | 3.54 z-score
CAGAGTGCCCT | -0.65 z-score | -1.13 z-score | -0.629 z-score | -0.784 z-score | -0.964 z-score | -0.897 z-score | -0.973 z-score | -0.975 z-score | -0.713 z-score
CAGTAATTCCC | 2.18 z-score | 0.948 z-score | 0.804 z-score | 1.12 z-score | 0.865 z-score | 0.722 z-score | 0.71 z-score | 1.31 z-score | 1.05 z-score
CAGATCCCCCT | -0.0668 z-score | 1.6 z-score | 1.41 z-score | 2.39 z-score | 1.76 z-score | 2.45 z-score | 2.37 z-score | 1.85 z-score | 1.37 z-score
CAATAACTCCC | 0.145 z-score | 0.702 z-score | 0.0211 z-score | 0.38 z-score | -0.231 z-score | 0.426 z-score | -0.00688 z-score | 0.223 z-score | -0.12 z-score
AAGATAATCCT | -0.605 z-score | -1.55 z-score | -0.666 z-score | -1.04 z-score | -0.884 z-score | -1.14 z-score | -0.91 z-score | -1.26 z-score | -0.848 z-score
GGAGACGCCCT | -0.954 z-score | -1.6 z-score | -0.72 z-score | -0.832 z-score | -0.77 z-score | -1.05 z-score | -0.933 z-score | -1.16 z-score | -0.641 z-score
AGGGGACTCCC | 1.57 z-score | 0.939 z-score | 2.92 z-score | 2.01 z-score | 2.28 z-score | 1.82 z-score | 2.3 z-score | 1.9 z-score | 2.77 z-score
AGAGACACCCC | -0.871 z-score | -0.237 z-score | -0.229 z-score | -0.459 z-score | -0.359 z-score | -0.257 z-score | 0.00668 z-score | -0.227 z-score | -0.484 z-score
CGAATACCCCT | 0.147 z-score | 1.13 z-score | 0.86 z-score | 1.17 z-score | 1.12 z-score | 1.03 z-score | 1.63 z-score | 0.876 z-score | 0.881 z-score
AAATTTTTCCC | 3.12 z-score | 1.2 z-score | 1.17 z-score | 1.78 z-score | 1.37 z-score | 1.03 z-score | 1.38 z-score | 1.97 z-score | 1.31 z-score
CGATAATTCCC | 2.04 z-score | 0.948 z-score | 0.738 z-score | 1.43 z-score | 0.974 z-score | 0.871 z-score | 0.87 z-score | 1.51 z-score | 1.12 z-score
CAGGTACCCCT | -0.0502 z-score | 0.353 z-score | 0.356 z-score | 0.304 z-score | 0.796 z-score | 0.548 z-score | 1.06 z-score | 0.193 z-score | 0.274 z-score
CAGGGATCCCC | 0.967 z-score | 0.94 z-score | 0.898 z-score | 1.56 z-score | 1.23 z-score | 1.11 z-score | 1.1 z-score | 1.1 z-score | 1.31 z-score
GGGTATATCCC | 1.19 z-score | 0.245 z-score | 2.43 z-score | 0.931 z-score | 1.62 z-score | 0.847 z-score | 0.92 z-score | 0.341 z-score | 1.12 z-score
GAGGGTTCCCT | -0.44 z-score | -0.133 z-score | -0.121 z-score | -0.238 z-score | -0.0267 z-score | -0.011 z-score | 0.0453 z-score | -0.173 z-score | -0.0776 z-score
GGGGTCTCCCT | 0.447 z-score | 0.727 z-score | 1.4 z-score | 1.01 z-score | 1.15 z-score | 0.85 z-score | 1.05 z-score | 0.709 z-score | 1.16 z-score
GGAGTCACCCT | -0.674 z-score | -0.676 z-score | -0.345 z-score | -0.224 z-score | -0.5 z-score | -0.378 z-score | -0.661 z-score | -0.396 z-score | -0.585 z-score
GAGATAGTCCT | -0.228 z-score | -0.791 z-score | -0.575 z-score | -0.973 z-score | -0.809 z-score | -0.986 z-score | -0.865 z-score | -1.2 z-score | -0.764 z-score
CGGGTCCTCCC | -0.107 z-score | -0.467 z-score | -0.154 z-score | -0.451 z-score | -0.038 z-score | -0.526 z-score | -0.335 z-score | -0.324 z-score | 0.0736 z-score
GAAGGCTCCCT | -0.795 z-score | -1.03 z-score | -0.473 z-score | -0.74 z-score | -0.784 z-score | -0.594 z-score | -0.67 z-score | -1.02 z-score | -0.773 z-score
AAATAATTCCT | 0.497 z-score | -0.505 z-score | -0.44 z-score | -0.41 z-score | -0.399 z-score | -0.654 z-score | -0.671 z-score | 0.179 z-score | -0.124 z-score
AAGAGTACCCT | -0.409 z-score | 0.828 z-score | 0.248 z-score | 0.398 z-score | 0.224 z-score | 0.66 z-score | 0.374 z-score | 0.116 z-score | 0.104 z-score
GAATGGCCCCT | -0.247 z-score | 0.432 z-score | 0 z-score | 0.128 z-score | 0.262 z-score | 0.27 z-score | 0.242 z-score | -0.321 z-score | -0.168 z-score
AAAGGCACCCT | -1.13 z-score | -0.88 z-score | -0.454 z-score | -0.697 z-score | -0.787 z-score | -0.685 z-score | -0.711 z-score | -1.07 z-score | -0.741 z-score
GGGAAGCTCCC | 1.42 z-score | 0.219 z-score | 1.52 z-score | 1.07 z-score | 1.16 z-score | 0.839 z-score | 0.35 z-score | 0.354 z-score | 0.716 z-score
AGGTTACCCCT | -0.124 z-score | 0.813 z-score | 0.514 z-score | 0.468 z-score | 0.804 z-score | 0.84 z-score | 1.36 z-score | 0.567 z-score | 0.609 z-score
